# Most compounds without a hit are left out; they make up all but 3.9% or so of the library.
# AHR activator: activates the human aryl hydrocarbon receptor; P35869; 320,000 compounds, 2.5% hits; AID 2796; activation, % at 5 µM; AHR-responsive luciferase reporter cells, luminescence; in the data active = activation above about 47%;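 note: 0% = vehicle wells and 100% = reference agonist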
# Target sequence (P35869 whole entry, looked up): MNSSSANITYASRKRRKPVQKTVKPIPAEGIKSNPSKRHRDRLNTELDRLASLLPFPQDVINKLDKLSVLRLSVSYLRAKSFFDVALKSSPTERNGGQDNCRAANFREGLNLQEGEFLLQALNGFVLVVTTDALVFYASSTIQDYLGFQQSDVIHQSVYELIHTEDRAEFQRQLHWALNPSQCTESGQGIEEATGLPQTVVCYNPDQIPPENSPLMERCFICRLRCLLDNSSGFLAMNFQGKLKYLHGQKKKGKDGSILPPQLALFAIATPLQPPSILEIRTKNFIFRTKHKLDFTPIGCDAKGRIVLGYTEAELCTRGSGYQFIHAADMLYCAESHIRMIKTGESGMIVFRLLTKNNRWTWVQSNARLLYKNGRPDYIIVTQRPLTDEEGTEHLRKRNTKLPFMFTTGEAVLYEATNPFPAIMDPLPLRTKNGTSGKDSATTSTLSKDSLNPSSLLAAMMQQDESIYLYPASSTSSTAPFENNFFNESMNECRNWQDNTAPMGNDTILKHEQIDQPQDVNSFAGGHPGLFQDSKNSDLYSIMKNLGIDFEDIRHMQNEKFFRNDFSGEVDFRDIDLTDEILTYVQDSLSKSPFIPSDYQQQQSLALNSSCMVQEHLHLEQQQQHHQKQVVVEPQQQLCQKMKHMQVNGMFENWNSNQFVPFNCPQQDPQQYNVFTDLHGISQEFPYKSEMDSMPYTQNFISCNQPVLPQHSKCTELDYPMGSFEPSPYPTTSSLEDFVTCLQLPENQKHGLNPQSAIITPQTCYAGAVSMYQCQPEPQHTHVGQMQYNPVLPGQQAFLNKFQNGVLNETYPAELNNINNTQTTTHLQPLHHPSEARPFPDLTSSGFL
# PLC-beta3 inh: inhibitors of human phospholipase C beta3; Q01970; Purified PLC-beta3, fluorogenic substrate, fluorescence; inhibition, % at 12.2 µM; 370,000 compounds, 0.18% hits; AID 720704; in the data active = inhibition above about 11%;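 note: 0% = median of compound wells on plate and 100% = full blocker control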
# Yeast superoxide: yeast age-related superoxide inhibition as caloric restriction mimetic; S. cerevisiae aged cells, superoxide DHE fluorescence; active compounds read low; superoxide response (% of plate mean), % at 10 µM; 330,000 compounds, 0.18% hits; AID 2690;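 active = superoxide response under a set limit, about three screen SD below normal, cut at about 65% in these data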;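 note: yeast aged for seven days with compound at 30 °C before DHE staining; 100% = average MFI of all compound-treated wells on the plate with controls excluded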
# HIF act: HIF pathway transcriptional activation; U2OS HRE-luciferase reporter, luminescence; normalized: DMSO 0%, desferrioxamine 100%; activation, % at 7.5 µM (by protocol); 300,000 compounds, 0.32% hits;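 active = mean activation of at least 10% of the iron chelator positive control signal, with at least half of replicates also reaching 10%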
# PLCg1 inh: PLC-gamma1 (human) inhibition, primary screen | P19174 | purified PLC-gamma1, fluorogenic substrate, fluorescence | inhibition, % at 12.2 µM | 370,000 compounds, 0.84% hits | AID 720700; in the data active = inhibition above about 9.5%
# HGIII-sPLA2 inh: Inhibits HGIII-sPLA2 liposome hydrolysis, primary screen. QFRET BODIPY PC-A2 liposome hydrolysis, fluorescence. inhibition, % at 12.2 µM. 370,000 compounds, 0.56% hits;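 active = inhibition above mean plus 3 SD of compounds lying within the high and low control bounds, cut at about 19% in these data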;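 note: 0% = median of test compound wells and 100% = no enzyme DMSO wells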
# AHR act cf: confirmation of human aryl hydrocarbon receptor activators | shares compounds with AHR activator | human cells, AHR-responsive luciferase reporter, luminescence | activation, % at 9 µM | 2,300 compounds, 87% hits | AID 2845; in the data active = activation above about 49%;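 note: HepG2 hepatoma cells carrying a DRE-driven firefly luciferase reporter; 0% = vehicle wells and 100% = reference agonist wells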
# PXR act counter: PXR activation, counter-screen for AHR activators. shares compounds with AHR activator. cell-based PXR reporter, luciferase luminescence. activation, % at 11.6 µM. 2,300 compounds, 88% hits; in the data active = activation above about 11%;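 note: human hepatoma DPX-2 cells expressing full-length human PXR; 0% = DMSO and 100% = reference agonist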
# Numbers without * were called inactive; x = no result shown.
SMILES,AHR activator,PLC-beta3 inh,Yeast superoxide,HIF act,PLCg1 inh,HGIII-sPLA2 inh,AHR act cf,PXR act counter
CCC(=O)Oc1ccc(C(=O)Nc2ccc([N+](=O)[O-])cc2)cc1,5,0,92,4,2,-10,x,x
CCN1C(=O)N/C(=C/c2cc(C)n(Cc3ccccc3)c2C)C1=O,136*,-61,104,1,-46,3,103*,230*
CCOC(=O)CCCCCN(Cc1ccccc1)S(=O)(=O)c1ccc([N+](=O)[O-])cc1,92*,1,109,0,0,-3,2,27*
Cc1cc(OCCn2ccnc2)cc(C)c1Cl,80*,-6,100,-2,3,-10,55*,16*
Cc1ccc(NC(=O)c2ccccc2O)cc1,20,-6,88,1,-6,-3,x,x
Cc1ccnc(Nc2nc(-c3ccccc3)cs2)c1,163*,-11,101,1,2,4,89*,48*
Cc1ccc(Nc2nc(-c3ccc(C)cc3)c(CC(=O)O)s2)cc1,85*,-119,112,2,-95,11,9,8
COc1ccc(NC(=O)Cn2nc(C(F)(F)F)c3c2CCCC3)cc1OC,2,3,74,0,-3,-7,x,x
CCN(CC)c1ccc(/C=C2\NC(=O)NC2=O)cc1,88*,-13,110,3,-16,-2,56*,11*
O=C(NC(=S)NCCc1ccccc1)c1cccc(Cl)c1,124*,-4,98,1,1,-11,139*,19*
NNC(=O)c1cc(-c2ccc(O)cc2)nc2ccc(Br)cc12,81*,-32,105,0,-16,-11,40,6
CC(C)(C)c1cnnn1-c1ccc(/C=N/Nc2ccc([N+](=O)[O-])cc2)cc1,83*,-10,107,0,-6,-2,55*,35*
Cc1ccc(-c2cc3nc(NCCc4ccncc4)n(C)c(=O)c3s2)cc1,x,2,x,x,0,-26,x,x
Cc1nccn1-c1cc(C(C)(C)C)nc2c(-c3ccccc3)cnn12,-2,-2,93,1,-3,9,x,x
CC(=O)c1ccc(Nc2nc(C(N)C(C)C)cs2)cc1 (stereo not given),x,-88,x,x,-64,14,x,x
CCOc1ccc(/C=N/NC(=O)c2ccccc2NC(=O)c2ccc(OC)cc2)cc1,106*,-6,108,2,-3,1,13,31*
Cc1cc(C)c(C#N)c(OCC(=O)c2ccc(Br)cc2)n1,101*,-29,129,-1,1,-2,106*,20*
COC(=O)c1ccc(CSc2nc3c(c(=O)n2-c2ccccc2)SCC3)o1,0,1,101,0,0,-4,x,x
O=C1NC(=O)/C(=C/c2ccc(-c3cc(C(=O)O)ccc3Cl)o2)S1,0,-108,113,-1,-95,-30,x,x
C[C@@H]1O[C@@H](n2c3ccc(Cl)cc3c3ccc4c5cc(Cl)ccc5[nH]c4c32)[C@H](O)[C@H](O)[C@H]1O,x,-10,x,x,-7,-6,x,x
O=C1NC(=Nc2ccccc2)S/C1=C/c1cccs1,116*,-3,100,2,1,-19,120*,32*
N/C(=N\OC(=O)c1cccc2ccccc12)c1cccnc1,85*,-2,126,2,-4,-4,55*,15*
C/C(=N\NC(=O)c1c[nH]c2ccccc12)c1ccc(C)s1,92*,-8,107,2,-3,0,126*,59*
Cc1ccc2c(c1)N=C(c1ccc(Cl)cc1)CO2,135*,-18,105,3,-11,-8,108*,31*
C/C(CC(=O)Nc1cc(Cl)ccc1Cl)=N\NC(N)=S,84*,0,94,0,-1,-2,2,14*
SMILES,AHR activator,PLC-beta3 inh,Yeast superoxide,HIF act,PLCg1 inh,HGIII-sPLA2 inh,AHR act cf,PXR act counter
Cc1cc(C(=O)COC(=O)c2cccc(O)c2)c(C)n1C1CC1,3,-5,98,x,0,-12,x,x
O=C(/C=C\c1ccccc1)Nc1nccs1,111*,-2,89,-3,-2,2,73*,21*
Cc1c(NC(=O)c2cccs2)cccc1-c1nc2ccccc2s1,-6,0,116,2,-1,-10,x,x
O=C(CSc1nnc(-c2ccccc2)n1-c1ccccc1)NN=C/C=C\c1ccccc1[N+](=O)[O-],x,4,x,x,8,0,x,x
CCCc1nnc(NC(=O)CCC(=O)N2CCN(Cc3cc(Cl)ccc3OC)CC2)s1,2,-11,100,1,1,9,x,x
CC(=O)OCC(=O)[C@@]1(O)CC[C@H]2[C@@H]3CCC4=CC(=O)C=C[C@]4(C)[C@H]3C(=O)C[C@@]21C,-1,-3,101,0,1,-5,x,x
CCc1nc(Nc2ccccc2F)c2oc3ccccc3c2n1,94*,-50,83,1,-36,1,95*,42*
CCCOc1ccccc1NC(=O)c1ccc(N)cc1,101*,-1,83,-1,4,8,117*,47*
COC(=O)[C@]12C[C@H](CC(=O)NCCCCc3ccccc3)C(=O)N(Cc3ccc4c(c3)OCO4)C1=C[C@H](C(C)C)O[C@@H]2C1CC1,x,0,x,x,3,-5,x,x
Cc1ccc2c(c1)[nH]c1c(=O)n(CCN3CCCCC3)cnc12,94*,-4,92,1,-3,-3,105*,76*
COc1ccc2oc(C(=O)Nc3nc(C)cs3)c(C)c2c1,31,-200,152,x,-130,6,x,x
O=C(Nc1cc(-c2nc3ncccc3o2)ccc1Cl)c1ccc([N+](=O)[O-])o1,8,-11,81,0,-11,8,x,x
CCOc1ccccc1C(=O)N(Cc1cccs1)C1CCS(=O)(=O)C1 (stereo not given),0,4,101,0,2,2,x,x
O=C(Nc1cccc(N2CCCC2)c1)c1cccs1,88*,-50,82,1,-30,3,92*,37*
COc1ccc(-c2cc(C(=O)NCC3CCCO3)on2)cc1OC (stereo not given),5,2,80,0,7,12,x,x
Cc1cc(-c2nc3ccccc3o2)c2ccccc2n1,105*,-33,113,0,-24,-4,135*,11*
CCCCCCN1C[C@@H](n2cc(C3CC3)nn2)[C@H](O)C[C@@H]1c1ccccc1,x,3,x,x,0,0,x,x
